# Measurements as given in PubChem BioAssay AID493221 (Johns Hopkins Ion Channel Center, 2011).
# In all, about 2,400 compounds went through this assay and about 1,700 (71%) were called active.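 Rule for the calls: active = choline transporter activity left, mean of duplicates at 10 µM, below buffer-only control mean minus 3 SD; inactive = the rest.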 So high a share suggests a set chosen from earlier hits. These entries were drawn from the full list.
# Target: High affinity choline transporter 1 (Homo sapiens) (UniProt Q9GZV3)
# Assay: human choline transporter blockers – cell-based, membrane potential dye, duplicate, confirmation (AID 493221)
# Settings: CHT-expressing cells, at 10 µM, LV-to-AA substituted CHT, HEK293 cells
# Chain of High affinity choline transporter 1 (Homo sapiens) (Q9GZV3 whole entry, looked up): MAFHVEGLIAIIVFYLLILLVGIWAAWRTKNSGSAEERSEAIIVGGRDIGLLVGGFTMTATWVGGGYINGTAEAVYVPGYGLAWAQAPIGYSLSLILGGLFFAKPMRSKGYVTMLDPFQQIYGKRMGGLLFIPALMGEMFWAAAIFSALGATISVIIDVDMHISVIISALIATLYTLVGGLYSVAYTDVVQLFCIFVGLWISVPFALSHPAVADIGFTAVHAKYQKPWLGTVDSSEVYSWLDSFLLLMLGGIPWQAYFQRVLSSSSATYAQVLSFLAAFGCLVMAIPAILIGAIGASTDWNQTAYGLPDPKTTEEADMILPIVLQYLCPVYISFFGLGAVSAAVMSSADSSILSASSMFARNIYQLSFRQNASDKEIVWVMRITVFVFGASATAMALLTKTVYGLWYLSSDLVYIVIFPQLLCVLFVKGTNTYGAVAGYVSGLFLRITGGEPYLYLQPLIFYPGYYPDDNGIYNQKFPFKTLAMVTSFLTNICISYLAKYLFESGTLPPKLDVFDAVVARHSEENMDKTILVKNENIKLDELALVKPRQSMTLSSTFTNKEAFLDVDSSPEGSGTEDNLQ
row,SMILES,CHT activity remaining % of control (active compounds read low)
1,Cc1nc2ccccn2c1P(=S)(N1CCCCC1)N1CCCCC1,61.1% (active)
2,C[N+]1(C)CCOC(O)(c2ccc(-c3ccc(C4(O)C[N+](C)(C)CCO4)cc3)cc2)C1 (stereo not drawn),4.79% (active)
3,COc1ccccc1N1CCN(C(CNC(=O)Oc2ccccc2)c2cccnc2)CC1 (stereo not drawn),inactive
